# Several values for one entry are separate records, joined by “and”; a condition that tells them apart may be missing. Identical values can stand only once. Unmarked numbers belong to inactive results. Records with an inconclusive call do not appear. Where a call stands in place of a potency, no number is given. Activity calls are given as the source filed them. Unless noted, calls follow the shape of the dose curve; as a rule, active = well fitted curve in the direction sought with a large enough effect in the repeat runs; inconclusive = weak or mixed curves; inactive = no such curve, though single readings can be large; an effect the other way counts as inactive or inconclusive.
# How the values were obtained:
# [1] = qHTS assay to identify small molecule antagonists of the sonic hedgehog signaling (Shh) pathway (AID 1259369; calls by dose curve; also: nearly all actives have a fitted effect of over 45% in size; also: potency is read from the fitted curve at half-maximal effect)
# Method in brief: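 For antagonist detection, the reporter line received test compounds together with conditioned medium, incubated 24hr at 37 C, 5% CO2, then luminescence was recorded following 30min room-temperature luciferase reagent incubation.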
# [2] = qHTS assay to identify small molecule agonists of the androgen receptor (AR) signaling pathway in the presence of an antagonist - cell viability counter screen (AID 1259379); also: nearly all actives have a fitted effect of over 25% in size; also: potency is read from the fitted curve at half-maximal effect
# Method in brief: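 Seed MDA-kb2 at 3,000 cells/well; incubate 5 hr, 37C, 0% CO2. Add nilutamide to 3.0uM final, then pin compounds at 15 concentrations. Incubate 16 hr. Add CellTiter-Fluor at 15 hr, read fluorescence after 1 hr.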
# [3] = qHTS assay to identify small molecule agonists of the estrogen receptor beta (ER-beta) signaling pathway - cell viability counter screen (AID 1259380); also: nearly all actives have a fitted effect of over 30% in size
# Method in brief: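 CellTiter-Glo read, 30 min RT, same wells as bla assay; cells ER-beta-UAS-bla HEK293T; 16 hr compound, 37C; medium 2% charcoal-stripped FBS.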
# [4] = qHTS assay to identify small molecule antagonists of the estrogen receptor beta (ER-beta) signaling pathway - cell viability counter screen (AID 1259382);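 also: HEK293T cells carrying ER-beta-UAS-bla reporter stimulated with estradiol; series mostly up to about 92 µM; nearly all actives have a fitted effect of over 55% in size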
# Method in brief: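 In this multiplexed counter screen, cells were seeded at 2,000 per well in medium with 2% charcoal-stripped FBS and incubated 6 hr before compound and 1nM final E2 were added. Sixteen hours later, ATP-based luminescence reported viability.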
# [5] = qHTS assay to identify small molecule agonists or antagonists of the thyroid stimulating hormone receptor (TSHR) signaling pathway - wild type cell line counter screen (AID 1259384; calls by dose curve)
# Method in brief: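 Wild-type HEK293 cells were plated 18 h at 37 C/5% CO2, pin-dosed with compound plus Ro20-1724 medium, held 30 min at room temperature, then given cAMP-d2 and anti-cAMP-cryptate; fluorescence was read after 1 h. Fifteen concentrations, triplicate.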
# [6] = target: Thyrotropin receptor (Homo sapiens) (UniProt P16473); experiment: qHTS assay to identify small molecule antagonists of the thyroid stimulating hormone receptor (TSHR) signaling pathway (AID 1259385; calls by dose curve; also: nearly all actives have a fitted effect of over 20% in size)
# Method in brief: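 TSHR-HEK293 cells were plated and held 18 h at 37C/5% CO2, then given compound plus Ro20-1724 and stimulated with TSH at 1.5 ng/mL final. After 30 min at room temperature, cAMP was detected with cAMP-d2/anti-cAMP-cryptate (1 h) by fluorescence.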
# [7] = qHTS assay to identify small molecule agonists of the estrogen receptor alpha (ER-alpha) signaling pathway in the presence of an antagonist - cell viability counter screen (AID 1259386);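 also: cells exposed to compounds for 22 h at 37 °C before the viability read; nearly all actives have a fitted effect of over 30% in size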; also: potency is read from the fitted curve at half-maximal effect
# Method in brief: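 Viability counter screen using VM7Luc4E2 (full-length ER-alpha, four ERE-luciferase). The cells were treated with compounds alongside ICI-182,780 10.0nM for 22hr, and live-cell protease fluorescence was quantified with CellTiter-Fluor.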
# [8] = target: Progesterone receptor (Homo sapiens) (UniProt P06401); experiment: qHTS assay to identify small molecule agonists of the progesterone receptor (PR) signaling pathway (AID 1346784; calls by dose curve; also: nearly all actives have a fitted effect of over 30% in size)
# Method in brief: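 Agonist qHTS: compounds pinned onto 3,000 PR-UAS-bla HEK 293T cells per well in charcoal-stripped serum medium, 16hr at 37C, then beta-lactamase activity measured by LiveBLAzer FRET fluorescence after 2 hours at room temperature.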
# [9] = qHTS assay to identify small molecule antagonists of the progesterone receptor (PR) signaling pathway - cell viability counter screen (AID 1346798); also: series mostly up to about 92 µM; nearly all actives have a fitted effect of over 50% in size
# Method in brief: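 Cytotoxicity read as CellTiter-Glo luminescence (30 min, room temperature) in the same wells as the beta-lactamase readout. HEK293T PR-UAS-bla cells in charcoal-stripped 2% FBS received compound and R5020, then 16 h at 37C, 5% CO2.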
# [10] = qHTS assay to identify small molecule antagonists of the TGF-beta/Smad signaling pathway - cell viability counter screen (AID 1346824); also: nearly all actives have a fitted effect of over 50% in size
# Method in brief: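 SBE-bla HEK 293T cells were plated overnight at 37 C, then given compounds in DMSO plus TGF-beta1 (added as 0.25 ng/mL solution) for 5 hr. After the bla read, CellTiter-Glo was added to the same wells and luminescence read after 30 min at room temperature.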
# [11] = qHTS assay to identify small molecule agonists of the TGF-beta/Smad signaling pathway - cell viability counter screen (AID 1346829); also: top concentration of the series differs between compounds; nearly all actives have a fitted effect of over 45% in size
# Method in brief: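 SBE-bla HEK 293T cells plated overnight, compound exposure 5 hr at 37 C. Viability read in the same wells by CellTiter-Glo luminescence after 30 min at room temperature, following the beta-lactamase read.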
# [12] = qHTS assay to identify small molecule agonists of the TGF-beta/Smad signaling pathway (AID 1346859; active = well fitted activation curve with a large enough effect in the signal ratio in the repeat runs, not every such curve was filed as active; the % refers to the signal ratio; also: series mostly up to about 77 µM)
# Method in brief: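 Fluorescence (ex 405 nm; em 460 and 530 nm) was read 2 h after LiveBLAzer FRET substrate at RT. The preceding compound treatment of overnight-plated SBE-bla HEK293T cells lasted 5 h at 37 C.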
# [13] = target: Thyrotropin-releasing hormone receptor (Homo sapiens) (UniProt P34981); experiment: qHTS assay to identify small molecule antagonists of the thyrotropin-releasing hormone receptor (TRHR) signaling pathway (AID 1346877; active = well fitted inhibition curve with a large enough effect in the repeat runs, not every such curve was filed as active; also: series mostly up to about 51 µM)
# Method in brief: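 Following an 18 h incubation at 37 °C and a 2 h calcium dye load, TRHR-HEK293 cells were exposed to compound (5 min, room temperature) and challenged with TRH, 1 nM final.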
# [14] = target: Thyrotropin-releasing hormone receptor (Homo sapiens) (UniProt P34981); experiment: qHTS assay to identify small molecule agonists of the thyrotropin-releasing hormone receptor (TRHR) signaling pathway (AID 1346891; calls by dose curve; also: series mostly up to about 58 µM)
# Method in brief: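 Agonist-mode intracellular calcium readout: kinetic fluorescence over 3 min at 1 s intervals after compound addition to TRHR-HEK293 cells (18 h seeded, 2 h dye-loaded at 37 C). Fifteen concentrations, triplicates.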
# [15] = target: Progesterone receptor (Homo sapiens) (UniProt P06401); experiment: qHTS assay to identify small molecule antagonists of the progesterone receptor (PR) signaling pathway (AID 1346795; active = well fitted inhibition curve with a large enough effect in the signal ratio in the repeat runs, not every such curve was filed as active; the % refers to the signal ratio)
# Method in brief: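 Antagonist mode with agonist R5020 at 1 nM final and 16 hr incubation at 37C. Reporter was beta-lactamase driven by UAS in HEK293T (PR-UAS-bla), 2% charcoal-stripped serum; signal from LiveBLAzer FRET substrate, 2 hr at room temperature.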
# [16] = qHTS assay to identify small molecule agonists of the progesterone receptor (PR) signaling pathway - cell viability counter screen (AID 1346799; calls by dose curve; also: nearly all actives have a fitted effect of over 45% in size)
# Method in brief: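 Cytotoxicity measured by CellTiter-Glo luminescence (30 min, RT) in the same wells as the PR beta-lactamase agonist read. Those HEK293T cells had 16 h compound treatment at 37 C in 2% charcoal-stripped FBS medium.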
# [17] = target: Estrogen receptor (Homo sapiens) (UniProt P03372); experiment: qHTS assay to identify small molecule agonists of the estrogen receptor alpha (ER-alpha) signaling pathway in the presence of an antagonist (AID 1259383; calls by dose curve; also: top concentration of the series differs between compounds; nearly all actives have a fitted effect of over 15% in size)
# Method in brief: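 Stably transfected VM7Luc4E2 reporter cells, kept 5 days in charcoal-stripped serum, received ICI-182,780 at 10.0nM final before compound addition. Following 22hr incubation at 37C and 5% CO2, luciferase signal was read by luminescence.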
# [18] = target: Androgen receptor (Homo sapiens) (UniProt P10275); experiment: qHTS assay to identify small molecule agonists of the androgen receptor (AR) signaling pathway in the presence of an antagonist (AID 1259381; calls by dose curve; also: nearly all actives have a fitted effect of over 15% in size)
# Method in brief: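 Test compounds at 15 concentrations were incubated for 16hr with MDA-kb2 reporter cells in presence of 3.0uM nilutamide (final). Signal: ONE-Glo luciferase luminescence.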
# Progesterone receptor (Homo sapiens), sequence (P06401 whole entry, looked up): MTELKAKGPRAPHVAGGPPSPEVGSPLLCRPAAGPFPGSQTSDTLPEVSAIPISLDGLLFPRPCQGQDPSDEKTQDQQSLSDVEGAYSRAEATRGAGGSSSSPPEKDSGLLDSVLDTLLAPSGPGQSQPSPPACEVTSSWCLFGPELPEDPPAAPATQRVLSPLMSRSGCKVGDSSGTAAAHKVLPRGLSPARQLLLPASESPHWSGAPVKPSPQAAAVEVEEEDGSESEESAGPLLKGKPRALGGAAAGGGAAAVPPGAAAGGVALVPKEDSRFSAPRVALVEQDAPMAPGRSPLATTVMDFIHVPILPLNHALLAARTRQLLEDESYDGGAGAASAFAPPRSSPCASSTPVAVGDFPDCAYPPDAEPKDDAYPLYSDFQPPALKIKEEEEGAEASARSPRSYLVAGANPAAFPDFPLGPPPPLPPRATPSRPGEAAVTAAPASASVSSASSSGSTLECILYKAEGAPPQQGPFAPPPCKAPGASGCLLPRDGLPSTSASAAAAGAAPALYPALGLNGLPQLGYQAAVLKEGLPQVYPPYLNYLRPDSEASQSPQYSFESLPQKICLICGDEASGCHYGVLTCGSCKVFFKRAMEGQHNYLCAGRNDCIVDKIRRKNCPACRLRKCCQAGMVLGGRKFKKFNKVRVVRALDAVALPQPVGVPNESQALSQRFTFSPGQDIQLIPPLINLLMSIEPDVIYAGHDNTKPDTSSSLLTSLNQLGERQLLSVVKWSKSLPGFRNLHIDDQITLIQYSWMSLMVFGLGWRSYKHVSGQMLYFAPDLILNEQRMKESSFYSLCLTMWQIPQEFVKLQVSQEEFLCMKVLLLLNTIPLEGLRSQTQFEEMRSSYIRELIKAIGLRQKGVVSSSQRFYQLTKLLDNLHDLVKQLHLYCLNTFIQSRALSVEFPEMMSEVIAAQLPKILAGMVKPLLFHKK
# Estrogen receptor (Homo sapiens), sequence (P03372 whole entry, looked up): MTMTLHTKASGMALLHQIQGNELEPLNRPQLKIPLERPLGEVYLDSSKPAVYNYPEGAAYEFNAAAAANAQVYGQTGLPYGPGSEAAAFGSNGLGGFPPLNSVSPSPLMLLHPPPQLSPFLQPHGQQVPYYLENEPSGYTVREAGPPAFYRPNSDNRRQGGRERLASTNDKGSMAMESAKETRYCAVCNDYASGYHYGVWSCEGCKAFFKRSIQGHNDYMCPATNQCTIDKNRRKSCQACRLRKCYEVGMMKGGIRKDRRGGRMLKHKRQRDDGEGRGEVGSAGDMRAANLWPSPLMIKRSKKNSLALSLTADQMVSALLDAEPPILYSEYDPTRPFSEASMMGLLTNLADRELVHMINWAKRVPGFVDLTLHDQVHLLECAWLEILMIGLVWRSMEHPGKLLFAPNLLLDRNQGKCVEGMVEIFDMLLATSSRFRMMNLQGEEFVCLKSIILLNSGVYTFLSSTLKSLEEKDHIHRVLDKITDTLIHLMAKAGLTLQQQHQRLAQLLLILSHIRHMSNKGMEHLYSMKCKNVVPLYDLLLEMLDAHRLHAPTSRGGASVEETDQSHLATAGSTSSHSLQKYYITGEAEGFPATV
# Thyrotropin receptor (Homo sapiens), sequence (P16473 whole entry, looked up): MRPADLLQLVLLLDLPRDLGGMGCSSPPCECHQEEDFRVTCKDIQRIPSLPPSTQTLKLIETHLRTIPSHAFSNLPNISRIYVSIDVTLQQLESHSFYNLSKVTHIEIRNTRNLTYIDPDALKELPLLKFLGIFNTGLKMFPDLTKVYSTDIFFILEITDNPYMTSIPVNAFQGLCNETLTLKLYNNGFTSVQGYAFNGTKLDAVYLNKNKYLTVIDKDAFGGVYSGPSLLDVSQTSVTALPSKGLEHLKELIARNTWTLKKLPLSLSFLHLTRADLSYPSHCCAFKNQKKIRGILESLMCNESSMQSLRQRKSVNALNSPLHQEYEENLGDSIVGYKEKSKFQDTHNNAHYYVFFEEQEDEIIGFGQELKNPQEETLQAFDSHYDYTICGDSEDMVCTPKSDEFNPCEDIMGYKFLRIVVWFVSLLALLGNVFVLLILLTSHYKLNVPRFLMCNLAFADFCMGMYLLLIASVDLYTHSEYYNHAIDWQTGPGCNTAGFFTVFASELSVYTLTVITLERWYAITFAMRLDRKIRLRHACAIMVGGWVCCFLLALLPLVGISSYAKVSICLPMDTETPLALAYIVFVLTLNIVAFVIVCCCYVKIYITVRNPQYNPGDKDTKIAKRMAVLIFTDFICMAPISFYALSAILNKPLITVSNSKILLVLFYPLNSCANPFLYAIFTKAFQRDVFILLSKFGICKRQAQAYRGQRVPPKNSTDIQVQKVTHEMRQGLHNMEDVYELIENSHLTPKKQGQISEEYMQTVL
# Thyrotropin-releasing hormone receptor (Homo sapiens), sequence (P34981 whole entry, looked up): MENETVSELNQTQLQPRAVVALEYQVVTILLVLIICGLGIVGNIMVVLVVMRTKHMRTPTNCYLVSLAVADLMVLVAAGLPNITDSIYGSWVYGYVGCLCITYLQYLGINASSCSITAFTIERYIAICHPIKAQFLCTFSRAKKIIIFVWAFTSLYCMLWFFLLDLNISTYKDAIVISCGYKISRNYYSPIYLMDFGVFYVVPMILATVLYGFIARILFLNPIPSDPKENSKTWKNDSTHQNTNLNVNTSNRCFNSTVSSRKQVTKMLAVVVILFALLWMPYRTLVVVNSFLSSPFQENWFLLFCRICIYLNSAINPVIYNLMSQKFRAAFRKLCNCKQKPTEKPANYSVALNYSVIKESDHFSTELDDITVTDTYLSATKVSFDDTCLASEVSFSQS
# Androgen receptor (Homo sapiens), sequence (P10275 whole entry, looked up): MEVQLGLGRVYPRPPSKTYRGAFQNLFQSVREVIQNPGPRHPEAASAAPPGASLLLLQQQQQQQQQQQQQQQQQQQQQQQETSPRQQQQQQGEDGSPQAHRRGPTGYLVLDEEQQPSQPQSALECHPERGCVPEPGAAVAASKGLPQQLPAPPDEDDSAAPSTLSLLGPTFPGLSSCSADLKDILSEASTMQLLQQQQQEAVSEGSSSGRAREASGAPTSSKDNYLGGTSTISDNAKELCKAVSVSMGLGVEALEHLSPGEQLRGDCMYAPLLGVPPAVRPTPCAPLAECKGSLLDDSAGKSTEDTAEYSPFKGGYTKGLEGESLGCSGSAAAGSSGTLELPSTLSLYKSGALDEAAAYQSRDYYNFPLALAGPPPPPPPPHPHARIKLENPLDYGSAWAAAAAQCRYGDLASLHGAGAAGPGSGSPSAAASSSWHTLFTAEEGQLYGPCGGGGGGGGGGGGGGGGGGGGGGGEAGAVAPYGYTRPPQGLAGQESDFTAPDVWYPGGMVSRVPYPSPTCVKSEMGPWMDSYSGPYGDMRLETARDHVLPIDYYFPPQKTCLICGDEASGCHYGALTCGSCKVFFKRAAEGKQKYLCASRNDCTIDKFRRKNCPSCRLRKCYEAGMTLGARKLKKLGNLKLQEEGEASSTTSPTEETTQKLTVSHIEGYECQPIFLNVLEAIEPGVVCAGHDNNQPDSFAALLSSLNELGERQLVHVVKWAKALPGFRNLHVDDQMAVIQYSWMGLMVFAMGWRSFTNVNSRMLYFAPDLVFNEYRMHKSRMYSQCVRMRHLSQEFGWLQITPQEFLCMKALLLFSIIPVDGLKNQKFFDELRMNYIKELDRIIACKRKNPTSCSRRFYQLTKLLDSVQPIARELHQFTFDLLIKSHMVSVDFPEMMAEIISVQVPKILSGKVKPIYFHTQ
Structure (SMILES),Potency [1],Potency [2],Potency [3],Potency [4],Potency [5],Potency [6],Potency [7],Potency [8],Potency [9],Potency [10],outcome [11],Potency [12],outcome [13],Potency [14],Potency [15],Potency [16],Potency [17],Potency [18]
O=C(OCCc1ccccc1)c1ccccc1,inactive,inactive,inactive,inactive,inactive,inactive,inactive,inactive,inactive,inactive,inactive,inactive,inactive,inactive,,,,
CC(=O)[O][Al][O]C(C)=O,inactive,inactive,,inactive,inactive,,inactive,inactive,inactive,inactive,inactive,inactive,,,inactive,inactive,,
CCCCCCCC/C=C\CCCCCCCC(=O)OCC,inactive,inactive,inactive,inactive,inactive,inactive,inactive,,inactive,inactive,inactive,inactive,,inactive,inactive,,,
CC1=CC=C(C(C)C)CC1,inactive,inactive,inactive,inactive,,,inactive,inactive,inactive,inactive,,inactive,,,inactive,inactive,inactive,
O=C(c1ccc(F)cc1)C1CCN(CCn2c(=S)[nH]c3ccccc3c2=O)CC1,inactive,inactive,,,inactive,inactive,,inactive,,inactive,,,inactive,inactive,,inactive,,inactive
CCCC(=O)Nc1ccc(O)c(C(C)=O)c1,inactive,inactive,inactive,inactive,inactive,inactive,inactive,inactive,inactive,inactive,,inactive,inactive,inactive,,inactive,,
C=CC(=O)OCCOCCOCCOCCOC(=O)C=C,3.08 µM (active) and 6.06 µM (active),61.4 µM (active) and 54 µM (active),,inactive,inactive,inactive,54.8 µM (active) and 68 µM (active),inactive,,,inactive,inactive,inactive,inactive,,,inactive,
Nc1c(CC(=O)O)cccc1C(=O)c1ccc(Br)cc1,inactive,inactive,inactive,inactive,inactive,inactive,inactive,inactive,inactive,inactive,inactive,,inactive,inactive,inactive,,,
CC[N+](C)(CC)CCOC(=O)C(O)(c1ccccc1)C1CCCCC1 (centres undefined),inactive,inactive,inactive,inactive,inactive,inactive,,,inactive,inactive,inactive,inactive,,,inactive,inactive,inactive,
